# For some of these results: Potency and affinity values are given separately.
# What was measured:
# Parameters in all cases: scale not given: direction of the effect not stated beside the values
# [1] = target: Protein translocase subunit SecA (Escherichia coli (strain K12)) (UniProt P10408); experiment: Assay to Identify E. coli SecA ATPase Inhibitors; type: functional; conditions: 30 µM
# [2] = target: T1, Ubiquitin-activating enzyme e1, putative (Leishmania donovani (strain BPK282A1)) (UniProt E9BSI1); experiment: Leishmania donovani Ubiquitin Activating Enzyme (LdE1); type: functional; conditions: 30 µM
# T1 sequence (whole entry): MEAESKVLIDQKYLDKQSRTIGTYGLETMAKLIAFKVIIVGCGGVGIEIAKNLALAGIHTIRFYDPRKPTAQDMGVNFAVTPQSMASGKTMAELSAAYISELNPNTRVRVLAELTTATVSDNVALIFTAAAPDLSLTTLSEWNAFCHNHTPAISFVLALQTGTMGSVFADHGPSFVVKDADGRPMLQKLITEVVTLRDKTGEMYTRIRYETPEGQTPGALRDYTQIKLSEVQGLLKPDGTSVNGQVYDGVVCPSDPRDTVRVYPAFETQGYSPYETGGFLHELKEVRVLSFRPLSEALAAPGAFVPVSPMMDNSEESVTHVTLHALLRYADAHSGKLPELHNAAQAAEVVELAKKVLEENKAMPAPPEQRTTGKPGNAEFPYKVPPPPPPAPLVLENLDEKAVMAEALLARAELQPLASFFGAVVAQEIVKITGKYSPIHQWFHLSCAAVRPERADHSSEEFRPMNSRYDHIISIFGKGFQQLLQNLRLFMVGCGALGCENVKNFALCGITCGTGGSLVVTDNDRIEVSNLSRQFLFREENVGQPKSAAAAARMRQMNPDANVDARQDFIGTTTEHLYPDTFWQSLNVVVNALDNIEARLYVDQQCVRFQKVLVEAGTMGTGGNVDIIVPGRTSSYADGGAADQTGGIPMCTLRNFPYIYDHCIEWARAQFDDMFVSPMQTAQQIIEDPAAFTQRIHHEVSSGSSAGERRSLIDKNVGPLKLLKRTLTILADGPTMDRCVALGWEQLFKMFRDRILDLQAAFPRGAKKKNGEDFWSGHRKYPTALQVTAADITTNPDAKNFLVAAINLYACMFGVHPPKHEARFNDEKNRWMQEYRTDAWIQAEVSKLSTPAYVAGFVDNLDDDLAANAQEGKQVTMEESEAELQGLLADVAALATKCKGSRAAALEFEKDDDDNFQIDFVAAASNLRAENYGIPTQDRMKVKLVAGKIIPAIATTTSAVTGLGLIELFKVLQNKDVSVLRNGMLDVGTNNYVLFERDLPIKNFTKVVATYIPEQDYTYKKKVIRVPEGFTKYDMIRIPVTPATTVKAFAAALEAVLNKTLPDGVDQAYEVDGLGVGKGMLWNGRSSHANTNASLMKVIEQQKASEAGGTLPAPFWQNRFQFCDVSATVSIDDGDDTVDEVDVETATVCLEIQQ
# [3] = target: AMP-activated protein kinase, AMPK (Homo sapiens) (UniProt P54646+O43741+P54619+Q9UGJ0+Q9Y478+Q13131+Q9UGI9); experiment: AMP-dependent Kinase enzyme assay. An in vitro enzyme assay that detects ADP turnover that is directly proportional to AMPK activity. This uses naive AMPK that is activated during the assay with MK-8722; type: functional; conditions: 30 µM
# [4] = target: Sialic acid-binding Ig-like lectin 9 (Homo sapiens) (UniProt Q9Y336); experiment: Hs-Siglec9 ALPHAscreen SOP 20170721; conditions: 10 µM
# Sequence of Sialic acid-binding Ig-like lectin 9 (Homo sapiens) (Q9Y336 whole entry): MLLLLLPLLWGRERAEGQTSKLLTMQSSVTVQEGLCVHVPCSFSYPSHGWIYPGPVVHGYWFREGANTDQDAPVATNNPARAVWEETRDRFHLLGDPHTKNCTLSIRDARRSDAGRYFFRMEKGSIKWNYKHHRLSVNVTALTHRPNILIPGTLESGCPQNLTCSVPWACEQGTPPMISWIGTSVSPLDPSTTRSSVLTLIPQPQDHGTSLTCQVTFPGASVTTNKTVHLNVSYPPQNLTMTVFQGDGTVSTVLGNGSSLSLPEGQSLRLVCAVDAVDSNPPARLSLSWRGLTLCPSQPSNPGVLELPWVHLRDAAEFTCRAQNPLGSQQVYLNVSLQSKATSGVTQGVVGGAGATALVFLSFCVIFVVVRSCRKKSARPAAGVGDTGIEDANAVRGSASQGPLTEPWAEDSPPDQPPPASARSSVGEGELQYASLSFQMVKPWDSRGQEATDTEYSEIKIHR
# Trypanosoma cruzi = experiment: Trypanosoma cruzi phosphomannomutase and mannose-1-phosphate guanylyltransferase assay; type: functional; conditions: 10 µM
# [5] = target: T2, Arginase-2, mitochondrial (Homo sapiens) (UniProt P78540); experiment: in vitro enzyme assay to detect the production of urea directly proportional to the activity of Arginase II; type: functional; conditions: 33.3 µM; note: in the data most compounds retested in dose-response had high values
# T2 sequence (whole entry): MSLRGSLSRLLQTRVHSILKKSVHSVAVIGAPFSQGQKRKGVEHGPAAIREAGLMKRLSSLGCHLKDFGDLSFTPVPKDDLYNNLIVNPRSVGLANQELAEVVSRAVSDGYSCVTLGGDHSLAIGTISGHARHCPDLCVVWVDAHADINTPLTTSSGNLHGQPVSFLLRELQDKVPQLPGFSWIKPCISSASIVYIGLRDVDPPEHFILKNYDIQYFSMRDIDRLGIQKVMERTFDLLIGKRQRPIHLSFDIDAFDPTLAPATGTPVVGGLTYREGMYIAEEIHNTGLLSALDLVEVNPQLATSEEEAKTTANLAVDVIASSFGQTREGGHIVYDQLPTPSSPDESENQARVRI
# [6] = target: T3, Proteasome subunit beta (Trypanosoma cruzi) (UniProt O96673); experiment: Trypanosoma cruzi proteasome chymotrypsin-like activity (TcProtChymo) assay.; note: in the data most compounds retested in dose-response had high values; type: functional; conditions: 9.37 µM
# T3 sequence (whole entry): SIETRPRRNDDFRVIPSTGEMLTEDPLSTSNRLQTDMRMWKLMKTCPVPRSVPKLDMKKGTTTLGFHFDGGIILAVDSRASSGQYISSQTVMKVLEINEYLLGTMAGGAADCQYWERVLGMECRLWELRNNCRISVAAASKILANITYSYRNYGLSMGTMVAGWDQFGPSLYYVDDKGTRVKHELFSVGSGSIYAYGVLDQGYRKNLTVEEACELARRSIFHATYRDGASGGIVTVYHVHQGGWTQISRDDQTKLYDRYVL
# Homo sapiens = species: Homo sapiens; experiment: To identify inhibition of the IFN signalling (Jak-Stat) pathway via expression of an eGFP reporter gene under the control of an IFN-stimulated response element (ISRE) containing MxA promoter.; type: functional; conditions: 30 µM
# [7] = target: T4, Tyrosyl-tRNA synthetase, putative (Trypanosoma cruzi (strain CL Brener)) (UniProt Q4DSP6); experiment: Trypanosoma cruzi tyrosyl tRNA synthetase (TcYRS) _High Tyrosine SOP; type: functional; conditions: 30 µM; note: in the data most compounds retested in dose-response had high values
# T4 sequence (whole entry): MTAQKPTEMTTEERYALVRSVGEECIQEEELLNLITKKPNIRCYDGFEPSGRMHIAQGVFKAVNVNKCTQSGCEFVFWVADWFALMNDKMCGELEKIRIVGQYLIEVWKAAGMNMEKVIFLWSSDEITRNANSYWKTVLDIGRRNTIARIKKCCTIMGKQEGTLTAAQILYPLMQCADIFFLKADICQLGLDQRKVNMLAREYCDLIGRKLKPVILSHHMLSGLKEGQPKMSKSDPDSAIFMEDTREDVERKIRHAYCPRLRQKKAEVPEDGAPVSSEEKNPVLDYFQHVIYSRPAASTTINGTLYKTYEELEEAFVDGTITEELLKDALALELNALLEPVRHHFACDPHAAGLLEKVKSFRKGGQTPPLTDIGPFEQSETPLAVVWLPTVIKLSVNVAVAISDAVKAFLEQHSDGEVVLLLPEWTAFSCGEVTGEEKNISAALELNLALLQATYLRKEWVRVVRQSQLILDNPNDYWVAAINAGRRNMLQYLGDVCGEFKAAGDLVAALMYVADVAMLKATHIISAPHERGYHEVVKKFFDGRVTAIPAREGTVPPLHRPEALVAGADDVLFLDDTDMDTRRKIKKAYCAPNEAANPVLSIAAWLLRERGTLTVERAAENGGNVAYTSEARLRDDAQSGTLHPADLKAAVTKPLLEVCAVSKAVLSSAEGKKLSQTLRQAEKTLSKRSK
# [8] = target: T4, Tyrosyl-tRNA synthetase, putative (Trypanosoma cruzi (strain CL Brener)); experiment: Trypanosoma cruzi tyrosyl tRNA synthetase (TcYRS) SOP; type: functional; conditions: 30 µM
# [9] = target: Chromo domain-containing protein 1 (Saccharomyces cerevisiae (strain ATCC 204508 / S288c) (Baker's yeast)) (UniProt P32657); experiment: ScCHD-1 Enzyme Inhibition Assay; type: functional; conditions: 30 µM; note: in the data most compounds retested in dose-response had high values
# Sequence of Chromo domain-containing protein 1 (Saccharomyces cerevisiae (strain ATCC 204508 / S288c) (Baker's yeast)) (P32657 whole entry, the tested form may be a part): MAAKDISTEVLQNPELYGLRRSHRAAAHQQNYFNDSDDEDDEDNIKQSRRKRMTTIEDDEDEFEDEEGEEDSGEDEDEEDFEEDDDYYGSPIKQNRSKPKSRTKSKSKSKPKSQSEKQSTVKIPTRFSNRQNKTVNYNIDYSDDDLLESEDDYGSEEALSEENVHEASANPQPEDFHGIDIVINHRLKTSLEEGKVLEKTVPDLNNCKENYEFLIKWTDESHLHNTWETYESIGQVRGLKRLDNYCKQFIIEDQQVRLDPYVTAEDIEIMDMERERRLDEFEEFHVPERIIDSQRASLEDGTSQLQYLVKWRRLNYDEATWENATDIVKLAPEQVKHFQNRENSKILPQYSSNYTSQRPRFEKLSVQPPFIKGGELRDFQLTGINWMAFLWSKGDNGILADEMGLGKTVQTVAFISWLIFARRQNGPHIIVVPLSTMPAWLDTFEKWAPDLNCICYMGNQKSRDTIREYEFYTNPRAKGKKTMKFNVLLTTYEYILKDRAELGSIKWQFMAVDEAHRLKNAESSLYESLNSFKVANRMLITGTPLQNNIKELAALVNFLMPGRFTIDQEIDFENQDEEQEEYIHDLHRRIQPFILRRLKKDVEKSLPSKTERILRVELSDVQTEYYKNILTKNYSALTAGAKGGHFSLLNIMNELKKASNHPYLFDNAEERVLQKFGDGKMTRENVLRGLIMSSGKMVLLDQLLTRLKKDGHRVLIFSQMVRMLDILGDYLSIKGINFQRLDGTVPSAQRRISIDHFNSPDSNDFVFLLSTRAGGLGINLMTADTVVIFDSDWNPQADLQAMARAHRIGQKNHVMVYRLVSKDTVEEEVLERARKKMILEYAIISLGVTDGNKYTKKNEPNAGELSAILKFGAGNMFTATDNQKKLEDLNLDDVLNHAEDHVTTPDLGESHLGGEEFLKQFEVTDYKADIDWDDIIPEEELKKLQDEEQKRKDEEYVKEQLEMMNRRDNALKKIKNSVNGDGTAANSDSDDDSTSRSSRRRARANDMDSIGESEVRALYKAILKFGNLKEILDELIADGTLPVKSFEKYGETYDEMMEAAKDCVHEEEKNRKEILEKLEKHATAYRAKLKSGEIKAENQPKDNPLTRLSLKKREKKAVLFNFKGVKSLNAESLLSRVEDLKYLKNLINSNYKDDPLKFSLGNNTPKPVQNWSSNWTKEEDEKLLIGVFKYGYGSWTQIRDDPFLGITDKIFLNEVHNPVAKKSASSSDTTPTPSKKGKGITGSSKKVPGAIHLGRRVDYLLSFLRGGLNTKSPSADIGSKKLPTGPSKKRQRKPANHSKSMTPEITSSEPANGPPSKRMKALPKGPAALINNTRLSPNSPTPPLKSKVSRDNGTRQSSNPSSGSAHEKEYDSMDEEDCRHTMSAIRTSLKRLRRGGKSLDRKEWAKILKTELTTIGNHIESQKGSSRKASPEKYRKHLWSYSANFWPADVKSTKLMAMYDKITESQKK
# Sequence of Protein translocase subunit SecA (Escherichia coli (strain K12)) (P10408 whole entry): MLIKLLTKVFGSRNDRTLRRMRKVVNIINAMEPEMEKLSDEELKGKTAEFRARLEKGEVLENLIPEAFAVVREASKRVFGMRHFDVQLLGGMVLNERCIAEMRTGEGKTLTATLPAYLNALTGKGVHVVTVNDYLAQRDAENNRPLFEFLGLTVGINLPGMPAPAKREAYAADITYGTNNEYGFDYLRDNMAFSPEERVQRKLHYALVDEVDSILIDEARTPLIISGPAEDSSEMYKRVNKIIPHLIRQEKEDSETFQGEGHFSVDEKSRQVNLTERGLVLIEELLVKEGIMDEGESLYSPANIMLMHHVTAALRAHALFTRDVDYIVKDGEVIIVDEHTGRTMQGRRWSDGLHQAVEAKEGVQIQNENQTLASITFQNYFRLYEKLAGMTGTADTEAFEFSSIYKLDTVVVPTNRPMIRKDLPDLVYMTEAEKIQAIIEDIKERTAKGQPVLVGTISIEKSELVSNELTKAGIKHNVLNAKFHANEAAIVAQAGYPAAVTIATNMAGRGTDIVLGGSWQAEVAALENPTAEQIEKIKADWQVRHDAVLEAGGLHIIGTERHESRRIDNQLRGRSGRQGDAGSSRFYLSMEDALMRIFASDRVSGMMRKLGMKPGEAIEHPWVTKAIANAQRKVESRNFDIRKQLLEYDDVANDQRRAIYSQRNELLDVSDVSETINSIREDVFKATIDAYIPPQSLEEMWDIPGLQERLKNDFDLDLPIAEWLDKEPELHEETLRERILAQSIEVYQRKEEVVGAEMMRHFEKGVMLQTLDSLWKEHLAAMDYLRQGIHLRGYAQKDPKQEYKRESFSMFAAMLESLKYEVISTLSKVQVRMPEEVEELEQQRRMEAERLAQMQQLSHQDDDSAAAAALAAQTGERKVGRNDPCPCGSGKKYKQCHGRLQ
Structure (SMILES),Percent Effect [1],Percent Effect [2],Percent Effect [3],Percent Effect [4],Percent Effect (Trypanosoma cruzi),Percent Effect [5],Percent Effect [6],Percent Effect (Homo sapiens),Percent Effect [7],Percent Effect [8],Percent Effect [9]
CC(C)c1nccn1C1CCCN(C(=O)c2ccc3c(c2)OCO3)C1 (stereo not given),1.45%,-2.6%,7.64%,-5.54%,1.27%,5.26%,3.96%,9.94%,0%,-2.35%,-9.35%
C1CC1c1nsc(N2CCN(C3CC3)CC2)n1,-5.35%,13.7%,2.89%,8.66%,5.49%,13.2%,13.3%,12.3%,6.45%,15%,-6.12%
Cn1ncc2c(NCCC34CCCN3CCC4)nc(C3CCCC3)nc21,-5.81%,5.48%,0.214%,3.33%,0.979%,4.09%,5.68%,-18.5%,6.45%,12.5%,-5.71%
Cc1cnc(C(=O)N2CCCN(Cc3csc(C)n3)CC2)cn1,-5.93%,13.7%,-7.71%,11.9%,6.75%,2%,18.8%,-1.38%,5.21%,8.64%,-12.5%
Cc1cc(S(=O)(=O)N2CCCc3ccc(F)cc32)sc1C(=O)O,-6.14%,0%,3.45%,0.802%,-1.85%,4.69%,1.74%,12.6%,-23.5%,-33.3%,-2.04%
Cc1nccn1C1CCCN(C(=O)c2cc(O)nc3ccccc23)C1 (stereo not given),-2.57%,12.7%,-7.86%,5.85%,-1.98%,-4.18%,-4.34%,-4.23%,6.4%,13.9%,-5.76%
CCc1nccn1C1CCCN(C(=O)c2ccc3c(c2)OCO3)C1 (stereo not given),-3.94%,-2.6%,8.35%,-3.25%,-3.93%,-3.2%,1.01%,25.9%,-1.94%,-4.88%,-7.3%
COc1cccc(N2CCN(Cc3ccc(NC(C)=O)cc3)CC2=O)c1,-2.84%,18.1%,-5.61%,20.1%,6.51%,10.2%,11.6%,4.1%,4.21%,15.4%,-2.22%
CN(C)C(=O)CC1CC2(CCN(CC3CC3)CC2)c2cc(F)ccc21 (stereo not given),-6.7%,5.41%,-8.18%,-5.86%,-2.44%,-4.14%,3.14%,5.88%,-5.41%,-2.56%,5.46%
CCN(CC)c1ccc(NS(=O)(=O)c2cnn(C)c2)cn1,-1.96%,16.4%,-5.27%,6.69%,8.33%,-6.39%,8.48%,0.142%,6.25%,13.6%,-5.08%
Cc1noc(C)c1C(=O)NCC(c1ccc(F)cc1)N(C)C (stereo not given),-3.62%,8.11%,1.69%,-12.4%,-3.25%,0.924%,0.898%,16.5%,5.94%,13.4%,0.216%
COCCCN1CCc2cncnc2C1,-2.65%,5.06%,-237%,6.45%,9.35%,2.66%,8.27%,-13.7%,5.42%,8.86%,-6.93%
O=C1NCCN1C1CCN(Cc2ccccn2)CC1,-1.85%,0%,-5.58%,1.53%,-2.12%,1.91%,8.62%,0.116%,3.7%,2.44%,-3.18%
CCCNC(=O)c1cc2c(nc1O)CCC(C)C2 (stereo not given),-3.98%,14.7%,2.01%,-2.15%,5.5%,-13.9%,9.06%,-2.51%,6.35%,10.3%,-8.5%
Cc1noc(CN(Cc2ccc3c(c2)OCO3)C2CCCC2)n1,-1.22%,10.8%,-9.58%,6.53%,-1.04%,-12%,6.67%,29.7%,3.45%,3.7%,-9.8%
CC(=O)N1CCN(C(=O)c2cnn(-c3ccccc3Cl)c2)CC1,-5.95%,21.6%,-7.37%,17.5%,6.32%,-8.82%,9.19%,13.8%,8.37%,18.5%,-9.57%
Cn1nccc1-c1ccc2nc(C3CCN(CCO)CC3)nn2c1,-3.12%,13.3%,0.376%,3.71%,1.35%,-54.7%,13.5%,3.01%,5.21%,22.5%,-7.82%
c1cnn(CC2CN(c3ncnc4sccc34)CCO2)c1 (stereo not given),-4.4%,2.7%,2.36%,-2.57%,1.37%,2.08%,17.8%,52.9%,12.9%,15.8%,-4.89%
COc1cccc(CN2CCC(c3nccn3C(C)C)CC2)c1,-3.84%,15.6%,0.593%,14.9%,4.23%,-5.52%,11.5%,-3.74%,7.53%,21%,-7.09%
CS(=O)(=O)NCC1CCCN(Cc2ccc(F)c3cccnc23)C1 (stereo not given),-1.47%,2.6%,-1.1%,10.8%,-2.06%,-4.14%,18.5%,16.9%,5.38%,13.6%,3.65%

# From ChEMBL document CHEMBL3988442, “University of Dundee, Small-Polar-MMV Screening Library” (2021)
